DT40 TDP1 no CPT – qHTS for Inhibitors of human tyrosyl-DNA phosphodiesterase 1 (TDP1): qHTS in cells in absence of CPT; actives 15% (n = 420,000); AID 686978, 2013; DT40 Tdp1-/- hTDP1 cells, no CPT, ATP luminescence, 48 h; Potency, µM (doses to about 46.2 µM), for inactives: at the top dose activity change, negative = growth inhibition, usual class: inhibitors; note: potency is the fitted concentration of half-maximal effect; nearly all actives have a fitted effect of over 55% in size
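Compound effects on proliferation are scored in DT40 Tdp1-/-;hTDP1 cells in the absence of CPT. ATP levels (CellTiter-Glo luminescence) are recorded after a ≥48 hr, 37 °C incubation.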
IL-1B inflam inh – inhibitors of inflammasome signaling (IL-1 beta secretion); THP-1 LPS/ATP IL-1B secretion, AlphaLISA, 16 h; active compounds read low; activity change, % at 57.5 µM; actives 4.7% (n = 360,000); AID 743279; in the data active = activity change below about -50%; inconclusive = mostly about -30% to -49%
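Secreted IL-1B measured by AlphaLISA bead assay after 16 h compound exposure of THP-1 cells; compounds (final up to 57.5 uM) added 1 h before LPS (250 ng/mL) and ATP (1.25 mM) stimulation; lower signal means less secretion.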
ELG1 DNA repair – blocks ELG1-dependent DNA repair in HEK293T cells; HEK293T ELG1-luciferase reporter, luminescence, 16 h; DNA damage induced by 5-fluorouridine; Potency, µM (doses to about 46.1 µM), for inactives: at the highest dose activity change, negative = inhibition, usual class: inhibitors; actives 2.3% (n = 330,000); note: potency is the fitted concentration of half-maximal effect; nearly all actives have a fitted effect of over 55% in size
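Overnight (16 hr) co-exposure of 2,000 cells/well to 5-fluorouridine and compound at 37 °C preceded detection. Luciferase was quantified via ONE-Glo luminescence; loss of signal denotes inhibition.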
TDP1 cell CPT – DT40-hTDP1 cell growth loss with CPT. chicken DT40 Tdp1-/-;hTDP1 cells + 20 nM CPT, ATP luminescence, 48 h. Potency, µM (highest dose often 46.2 µM), for the others: at the top dose activity change, negative = growth inhibition, hits mostly inhibitors. actives 12% (n = 420,000). AID 686979; note: potency is the fitted concentration of half-maximal effect; nearly all actives have a fitted effect of over 55% in size
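Chicken DT40 Tdp1-/- cells stably complemented with human TDP1 were seeded at 400 cells/well in medium containing 20 nM camptothecin, exposed to pin-transferred compounds, and grown at 37 °C for at least 48 hr. Viability was read as ATP luminescence.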
HT1080 IDH1KD tx – HT-1080 IDH1 knockdown cell toxicity (counter line); Potency, µM (top dose mostly 46.1 µM), for the others: top-dose activity, negative = toxicity, hits mostly cytotoxic; actives 2% (n = 360,000); HT-1080 IDH1 knockdown viability, ATP luminescence, 48 h;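 note: potency is the fitted concentration of half-maximal effect; 0% = DMSO wells and -100% = cell-free medium wells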
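CellTiter-Glo luminescence after 48 h compound exposure at 37 degrees C of IDH1-knockdown HT-1080 cells in 5% FBS RPMI. %Activity scaled between DMSO wells and cell-free media wells, with curves fitted and assigned curve classes.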
HT1080NT lethal – kills 2HG-producing HT-1080-NT fibrosarcoma cells; HT-1080-NT fibrosarcoma viability, CellTiter-Glo ATP luminescence, 48 h; Potency, µM (highest dose often 46.1 µM), for the others: at the top dose activity, negative = less viability, hits mostly cytotoxic; actives 1.6% (n = 360,000); AID 686970;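 note: NT is the 2HG producing partner of a matched IDH1 knockdown line; potency is the fitted concentration of half-maximal effect; 0% = DMSO-treated cells and -100% = media-only wells without cells; nearly all actives have a fitted effect of over 55% in size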
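Toxicity toward the 2HG-producing NT line was scored as %Activity, normalised to DMSO and no-cell wells, from CellTiter-Glo luminescence after 48 hours' treatment.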
The depositor's hits bear a star; ? = inconclusive; . = no result given; ! = not confirmed by another sample. Only some compounds are listed: those with a hit (about 19% of all), similar ones and a draw of the others. Unless noted, calls come from the whole dose curve; as a rule, active = well fitted curve in the direction sought with a large enough effect; inconclusive = small, poorly fitted or top-dose-only effect, or another doubt; inactive = no such curve, though single readings can be large; an effect the other way counts as inactive or inconclusive. Unless noted, % is set by controls: 0 for no effect and ±100 for the full control effect.

SMILES | DT40 TDP1 no CPT | IL-1B inflam inh | ELG1 DNA repair | TDP1 cell CPT | HT1080 IDH1KD tx | HT1080NT lethal
COc1cccc(OCCSc2nc(N)cc(N)n2)c1 | 21µM* | -4 | -5% | ? | ? | -26%
CN(CCC#N)C(=O)COC(=O)c1ccccc1C(=O)c1ccc(Cl)c([N+](=O)[O-])c1 | ? | -106* | 20% | 16µM* | 16µM* | 10µM*
CCOc1ccc(S(=O)(=O)Nc2nc3ccccc3nc2Nc2ccc(OC)cc2)cc1 | -29% | . | . | -8% | . | .
COc1ccc(C(C(=O)NC(C)(C)C)N(C(=O)CCC(=O)Nc2cc(C)on2)c2ccc(C)c(C)c2)cc1 (configuration not stated) | ? | ? | -15% | ? | -8% | ?
CC1CN(CC(=O)Nc2nc3ccccc3s2)CC(C)O1 (configuration not stated) | 0% | 23 | 15% | 4% | -8% | 1%
COC(=O)C1Cc2c([nH]c3ccccc23)C2CCC(=O)N12 (configuration not stated) | 2% | -5 | . | 3% | 14% | -3%
CCC(NC(=O)c1cc(COc2ccc(Cl)cc2OC)on1)c1ccncc1 (configuration not stated) | ? | -1 | ? | ? | 8% | -3%
COCc1cc(C)nc(SCc2ccc(Br)cc2)c1C#N | ? | 11 | . | 18% | -1% | 7%
O=c1c2ccccc2nc(-c2ccco2)n1CCc1ccc(O)cc1 | 5.8µM* | 1 | -6% | ? | -23% | -28%
CC1(Cc2ccc(F)c(Cl)c2)C(=O)Nc2c(Cl)cccc21 (configuration not stated) | 16µM* | 25 | . | ? | ? | -20%
CC(C)CC(=O)Nc1nc2c(s1)CC(C(C)(C)C)CC2 (configuration not stated) | 15µM* | . | . | 16µM* | . | .
OCc1c[nH]c2ccccc12 | 39µM*! | 23 | 16% | 17µM*! | -3% | 7%
O=S(=O)(NCCCNS(=O)(=O)c1c(F)cccc1F)c1ccc2c(c1)OCCO2 | . | . | 9% | . | . | .
COc1ccc(-c2csc(CCN3N=C(C)CC3=O)n2)cc1 | ? | -53* | ? | ? | 0% | -12%
CN(C[C@H](Cc1ccccc1)N(C[C@H](Cc1ccccc1)N(CCc1cc(C(F)(F)F)cc(C(F)(F)F)c1)N=O)N=O)N=O | 21µM* | -8 | 4% | ? | 10% | 11%
CC(C)(C)NC[C@@H](O)COc1nsnc1N1CCOCC1 | 3% | . | . | 0% | . | .
COc1ccc(N2Cc3cccc(C(=O)Nc4ccc(F)cc4)c3C2=O)cc1 | 8.2µM* | . | . | 10µM* | . | .
O=C(Nc1ccc2c(c1)OCCO2)C(CCc1ccccc1)N(Cc1ccccc1)Cc1ccccc1 (configuration not stated) | ? | 4 | . | ? | -5% | 7%
CC(=O)Nc1ccc(C(=O)OCC(=O)NC2CCCCCC2)cc1 | -14% | 25 | . | 3% | -2% | -4%
Clc1ccc(CCNc2nc3ccccc3c3nc(-c4ccccc4)nn23)cc1 | 12µM* | . | . | ? | . | .
CCCCNC(=O)c1ccc(CS(=O)(=O)Cc2ccccc2F)o1 | -15% | 7 | -1% | ? | 8% | -4%
CCC1CN(C(=O)N2CCC(C(=O)NCCc3ccc(OC)cc3OC)CC2)c2ccccc2O1 (configuration not stated) | ? | ? | -20% | 26µM* | -9% | 10%
COC(=O)[C@]1(Cc2ccccc2)N[C@H](c2ccc(-c3ccc(Cl)c(Cl)c3)cc2)[C@@H]2C(=O)N(C)C(=O)[C@@H]21 | 18µM* | -25 | 3% | 18µM* | -13% | 1%
CCCC(c1nnnn1Cc1cccs1)N1CCN(C)CC1 (configuration not stated) | -4% | -2 | 3% | 4% | 0% | -4%
Cc1ccc(C)c(C(=O)COc2ncnc3ccccc23)c1 | ? | 28 | 12% | 18µM* | -15% | -24%
SMILES | DT40 TDP1 no CPT | IL-1B inflam inh | ELG1 DNA repair | TDP1 cell CPT | HT1080 IDH1KD tx | HT1080NT lethal
CCOc1ccc(Nc2nc(N3CCCC3)nc(N3CCN(c4ccc(OC)cc4)CC3)n2)cc1 | 16µM* | 0 | 8% | ? | 15% | 24%
COc1ccc(N(CC(=O)NCc2cccs2)S(=O)(=O)c2ccc(C(C)=O)cc2)cc1 | ? | -1 | . | 0% | -5% | 1%
COc1ccc(Cc2c(-c3ccc(C)cc3)nc3cc(C)c(Br)c(C)n23)c(C)c1 | ? | 0 | . | 2.3µM* | -18% | -11%
O=C(NCc1cc(Cl)cc(Cl)c1)c1csc([C@@H]2C[C@H](O)[C@@H](CO)O2)n1 | -11% | -4 | . | -26% | 0% | -3%
COC(=O)CC(NC(=S)NC(=O)c1ccccc1)c1ccc(Br)cc1 (configuration not stated) | -22% | 16 | 9% | -6% | 0% | 6%
Cc1ccc(C(=O)NC(=S)Nc2cccc3c(C)cc(C)nc23)cc1 | 21µM* | 12 | 8% | ? | -21% | -20%
Cc1cc(C(=O)CSc2cccc[n+]2[O-])c(C)n1-c1ccccc1 | ? | 12 | ? | -16% | -15% | -7%
CCC(NC(=O)c1cc(COc2c(F)cccc2F)on1)c1ccncc1 (configuration not stated) | ? | 8 | ? | ? | -11% | -8%
CCc1cccc(NC(=O)CN(C)S(=O)(=O)c2ccc3c(c2)CCCN3C(C)=O)c1 | ? | . | . | 21µM* | . | .
COc1ccc(S(=O)(=O)N2CCOCC2)cc1C(=O)NC1CCCCCC1 | ? | -8 | 9% | -11% | 0% | 13%
CCc1nnc(NC(=O)c2cc(S(=O)(=O)N(C)c3ccc(OC)cc3)ccc2Cl)s1 | 3% | 26 | 5% | 10% | 2% | 3%
COc1ccc(C(=O)C23CC4CC(C2)CC(C(=O)c2ccc(OC)cc2)(C4)C3)cc1 | 16µM* | 13 | 5.8µM* | ? | 0% | 2%
Cc1cc(=O)[nH]c(-n2nc(C)cc2C)n1 | 23µM* | 16 | -20% | 23µM* | ? | -23%

Source: PubChem
